Measurements: PubChem BioAssay AID1851 (National Center for Advancing Translational Sciences (NCATS), 2009)
Values joined by “and” are separate entries in the source; they are usually repeats but may differ in a detail not shown here. Equal entries are not always repeated. The whole screen tested about 16,000 compounds, of which about 4,000 (25%) were called active. Another 26% or so got no clear call; they are omitted. A selection follows. A number with no mark means an inactive call. Calls follow the shape of the dose curve; as a rule, active = well fitted curve in the direction sought with a large enough effect; inconclusive = small, poorly fitted or top-dose-only effect, or effect the other way; inactive = no such curve, though single readings can be large or run the other way.

Target: Cytochrome P450 2C9 (Homo sapiens) (UniProt P11712)
Sequence (P11712 whole entry, looked up): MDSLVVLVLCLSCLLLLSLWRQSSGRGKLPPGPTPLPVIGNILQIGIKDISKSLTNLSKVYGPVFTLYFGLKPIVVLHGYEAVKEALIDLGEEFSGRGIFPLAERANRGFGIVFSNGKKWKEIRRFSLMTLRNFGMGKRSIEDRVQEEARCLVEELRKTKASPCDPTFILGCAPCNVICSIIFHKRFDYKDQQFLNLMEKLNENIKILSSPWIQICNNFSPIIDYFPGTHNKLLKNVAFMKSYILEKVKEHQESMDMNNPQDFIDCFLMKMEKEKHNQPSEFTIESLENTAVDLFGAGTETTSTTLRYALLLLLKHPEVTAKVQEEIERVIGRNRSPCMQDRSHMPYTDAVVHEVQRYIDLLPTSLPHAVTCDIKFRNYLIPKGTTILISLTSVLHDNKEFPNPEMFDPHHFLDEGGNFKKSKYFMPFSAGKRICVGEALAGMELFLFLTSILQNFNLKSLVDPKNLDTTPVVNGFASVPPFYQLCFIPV
Assay: Cytochrome panel assay with activity outcomes
Conditions: recombinant CYP, pro-luciferin dealkylation, luminescence, p450-cyp2c9; series mostly up to 57.1 µM
% is scaled to controls: 0 for no effect and ±100 for the full control effect.

Compound	AC50	activity, negative = inhibition
COc1ccc(C[C@@H]2c3cc(OC)c(OC)cc3CC[N@+]2(C)CCC(=O)OCCCCCOC(=O)CC[N@@+]2(C)CCc3cc(OC)c(OC)cc3[C@H]2Cc2ccc(OC)c(OC)c2)cc1OC	–	-14.1% [at 25.6 µM]
CCn1c(SCC(=O)Nc2ccc3c(c2)OCCO3)nc2c(c1=O)SC(C)C2 (stereo unspecified)	2 µM (active)	–
C=CCNCCOCCOc1ccc(C)cc1[N+](=O)[O-]	inactive	–
O=S(=O)(c1ccccc1S(=O)(=O)N1CCCCC1)N1CCCCC1	28.2 µM (active)	–
CO[C@H]1[C@H](O[C@H]2O[C@@H](C)[C@@H](O[C@@H]3C[C@](C)(O)[C@H](OC(=O)CC(C)C)[C@H](C)O3)[C@@H](N(C)C)[C@@H]2O)[C@@H](CC=O)C[C@@H](C)[C@@H](O)/C=C\C=C/C[C@@H](C)OC(=O)C[C@H]1OC(C)=O	inactive	–
COC(=O)c1ccc(C(=O)OC)c(NC(=S)N2CCN(c3ccccc3)CC2)c1	6.31 µM (active)	–
CS(=O)(=O)Nc1cccc(-c2nc(NCCN3CCOCC3)c3ccccc3n2)c1	–	3.9% [at 2.29 µM]
O=c1c(-c2ccc(F)cc2)nc2cnc(N3CCNCC3)nc2n1C1CC1	1 µM (active)	–
NC(=O)CCCC1=NS(=O)(=O)c2ccccc2N1	inactive	–
O=C(c1cccc(F)c1)N1CCC2(CCN(Cc3nccs3)CC2)CC1	15.8 µM (active)	–
CC(C)(C)c1ccc(C2CC2C(=O)N/N=C\c2cc3ccccc3nc2Cl)cc1 (stereo unspecified)	3.55 µM (active)	–
Cn1c(=O)c2[nH]c(C3CCCC3)nc2n(C)c1=O	inactive	–
COC(=O)c1ccc(Oc2coc3cc(OCc4cnn(-c5ccccc5)c4)ccc3c2=O)cc1	inactive	–
CC[C@H](CN(C)C)C(=O)c1ccco1	–	0.0002% [at 11.4 µM]
CCn1c(=O)[nH]c2ccccc2c1=O	inactive	–
CN(C)c1ncc2nc(-c3cccs3)c(=O)n(C[C@H]3CCCO3)c2n1	inactive	–
CCCCN=c1sc(C(=O)OC)cc(=O)n1CCCC	inactive	–
Cc1ccc2c(c1)N(CC(=O)NC1CCCc3ccccc31)C(=O)CO2 (stereo unspecified)	inactive	–
Cc1cccc(C)c1NC(=O)/C(C#N)=C/c1cccs1	11.2 µM (active)	–
Cn1c(CCN2CCCCC2)nc2cc([N+](=O)[O-])ccc21	inactive	–
Cc1ccc(C)c(C(=O)CN2C(=O)c3ccccc3S2(=O)=O)c1	inactive	–
N#CCCn1c(=O)c(-c2ccccc2)nc2cnc(OCc3ccccc3)nc21	12.6 µM (active)	–
C[C@@]12CCC(=O)C=C1CC[C@H]1[C@@H]2[C@@H](O)C[C@]2(C)[C@@H]1CC[C@@]2(O)C(=O)COC(=O)C1CCCC1	–	-1.4% [at 11.4 µM]
CN1CCN(c2ncc3ncc(=O)n(CCc4ccccc4)c3n2)CC1	inactive	–

Compound	AC50	activity, negative = inhibition
Cc1ccc2[nH]c3nc(CCCn4ccnc4-c4ccccc4)nnc3c2c1	–	-17.6% [at 11.4 µM]
O=C(c1ccco1)N1CCC[C@@]2(CCN(c3cccc(-c4ccccc4)c3)C2)C1	5.01 µM (active)	–
COc1ccc([C@@H]2CNC(=O)C2)cc1OC1CCCC1	inactive	–
O=C(NC(NCc1ccccc1)C(Cl)(Cl)Cl)c1cccnc1 (stereo unspecified)	14.1 µM (active)	–
Cc1nc2c(C(=O)NCCC(C)C)c[nH]n2c(=O)c1Cc1ccccc1F	2.82 µM (active)	–
C1CCC(C(C[C@@H]2CCCCN2)C2CCCCC2)CC1	inactive	–
CS(=O)(=O)N1CCC2(CCCN(c3ncccn3)C2)CC1	inactive	–
O=C1CC(c2cccs2)c2cc3c(cc2N1)OCO3 (stereo unspecified)	15.8 µM (active)	–
N#CC(c1ccccn1)(c1ncc(C(F)(F)F)cc1Cl)N1CCOCC1 (stereo unspecified)	inactive	–
NC(N)=Nc1ccc(Cl)cc1	inactive	–
Nc1nc2c(ncn2COCCO)c(=O)[nH]1	inactive	–
CC1CCC(C(=O)O)([C@H](Br)C(=O)O)CC1 (stereo partly specified)	–	-6.22% [at 11.4 µM]
CCN(CC)C(=O)CSc1nnc(C2CCCCC2)o1	inactive	–
COC(=O)[C@@H]1O[C@@H](c2c(OC)c(OC)c(C)c(OC)c2OC)[C@H](C)[C@@H](O)[C@@H]1C	–	14.6% [at 11.4 µM]
CC(C)(C)NC(=O)CSC(=Nc1ccc(F)cc1)NC#N	12.6 µM (active)	–
COc1ccc2[nH]cc(CCNc3nc(-c4ccccc4OC)nc4ccccc34)c2c1	–	-1.54% [at 2.29 µM]
COc1ccc(Oc2nccc(-c3ccc(F)cc3)c2C#N)cc1	inactive	–
c1ccc2c(c1)ncn2Cc1nnc2sc(-c3ccc4c(c3)OCO4)nn12	3.16 µM (active)	–
N[C@@H](CSC(=O)c1ccccc1)C(=O)O	–	18.3% [at 11.4 µM]
Cc1cccc(-n2nc([N+](=O)[O-])c(=NCc3cccnc3)n2O)c1	10 µM (active)	–
N#Cc1cccc(NC(=O)N2CC[C@@]3(CCCN(C(=O)c4ccco4)C3)C2)c1	inactive	–
COc1ccc2nc(NC(C)=O)sc2c1	inactive	–
CN(C)c1ccc(/C=N\NC(=O)c2cnc3ccccc3c2)cc1	–	-6.78% [at 11.4 µM]
CCCCCCCNS(=O)(=O)c1cccc2c(Cl)cccc12	inactive	–

Compound	AC50	activity, negative = inhibition
Cc1ccc(CC(=O)N2CCN(c3cccc(C(F)(F)F)c3)CC2)cc1	14.1 µM (active)	–
CCC(Sc1nc(=O)cc(N)n1CCc1ccccc1)C(=O)Nc1ccccc1C#N (stereo unspecified)	2.51 µM (active)	–
COc1ccc(/C(O)=C2/C(=O)C(=O)N(Cc3cccnc3)C2c2ccco2)cc1OC (stereo unspecified)	8.91 µM (active)	–
C=CCNC(=O)C1CCN(S(=O)(=O)CC)CC1	inactive	–
Cc1ccc(S(=O)(=O)Oc2cc(N)c3c(n2)CCC3)cc1	–	20.5% [at 11.4 µM]
CCOC(=S)NC(=O)c1sc2ccccc2c1Cl	0.0631 µM (active)	–
CCN1CCN(C(=O)CCc2nc3ccccc3c(=O)[nH]2)CC1	inactive	–
COc1ccc(CNc2ncncc2-c2ccc(C(=O)N(C)C)cc2)c(OC)c1	–	-28.8% [at 2.29 µM]
CC(=O)c1ccc(OC(=O)C2c3ccccc3Oc3ccccc32)cc1	28.2 µM (active)	–
COc1cc2ccc(=O)oc2cc1O	inactive	–
Clc1ccc(Nc2ncn[nH]2)cc1	inactive	–
COc1ccccc1N1CCN(CCCCN2C(=O)CCC2=O)CC1	3.98 µM (active)	–
C/C(=C\C1CCCCC1)C(NC(=O)c1ccc(C(F)(F)F)cc1)c1ccc(-c2ccccc2)cc1 (stereo unspecified)	inactive	–
COc1cccc2c1C(=N)c1c(O)c3c(c(O)c1C2=O)C[C@](O)(C(C)=O)C[C@@H]3O[C@H]1C[C@H](N)[C@@H](O)[C@H](C)O1	–	-16.6% [at 11.4 µM]
COCC(=O)N1CCC2(CC1)CN(C(=O)Nc1ccc(OC)cc1)C2	inactive	–
Cc1csc(NC(=O)Cc2c[nH]c3ccccc23)n1	12.6 µM (active)	–
CC[C@@]12CCCN3CCc4c(n(c5ccccc45)[C@](O)(C(=O)OC)C1)[C@H]32	inactive	–
CC(=O)Nc1ccc(S(=O)(=O)N=S(C)C)cc1	inactive	–
Cn1c(CN2CCCCC2)nc2cc(NC(=O)c3ccc(Cl)cc3)ccc21	inactive	–
CNCCC=C1c2ccccc2CCc2ccccc21	inactive	–
NCC[C@H]1CCC[C@H](CCN)N1	inactive	–
c1ccc(SCCc2ccncc2)cc1	1.12 µM (active) and 1.26 µM (active)	–
Cc1ccc(S(=O)(=O)N/N=C/c2ccc(OC3CSC3)cc2)cc1	1.41 µM (active)	–
COc1ccccc1CN1CCCC2(CCN(C(=O)c3c(C)noc3C)CC2)C1	inactive	–

Compound	AC50	activity, negative = inhibition
CC(C)(N)C(=O)N[C@@H]1C(=O)N2[C@@H]1SC(C)(C)[C@H]2C(=O)O	–	14.5% [at 11.4 µM]
O=c1c(-c2ccc(Cl)cc2)nc2cnc(N3CCNCC3)nc2n1Cc1ccc(F)cc1	25.1 µM (active)	–
CCSc1nnc(NC(=O)Cc2ccccc2OC)s1	inactive	–
Fc1cccc(NC(=S)NCCCN2CCOCC2)c1	inactive	–
Cc1ccc(S(=O)(=O)N[C@@H]2COC(=O)C/C=C\[C@H](C)COC(=O)N[C@@H](C)C(=O)C/C=C\[C@H]2C)cc1	–	7.18% [at 11.4 µM]
Cc1ccccc1N1C(=O)c2cc(S(N)(=O)=O)c(Cl)cc2N[C@H]1C	inactive	–
CN(C)CCOC(=O)COc1ccc(Cl)cc1	inactive	–
CCOC(=O)/C(C(N)=NCCCO)=C(/O)c1ccccc1	inactive	–
C[C@H](c1ccccc1)N1C(=O)[C@H]2[C@@H]3[C@H](O)[C@H](O)CC(=O)[C@H]3CC[C@H]2C1=O	–	20% [at 11.4 µM]
CC[C@]1(C)CC(=O)NC1=O	inactive	–
OC[C@H]1O[C@H](n2cnc3c(NC4CCCC4)nc(Cl)nc32)[C@@H](O)[C@@H]1O	inactive	–
O=C(NCCO[N+](=O)[O-])c1cccnc1	2 µM (active)	–
COc1ccc(C(O)P(=O)(OC(C)C)OC(C)C)cc1OC (stereo unspecified)	7.94 µM (active)	–
COc1cc(CC(=O)O)ccc1O	inactive	–
COc1ccccc1C1(CC(=O)Nc2nccs2)CCOC(C(C)C)C1 (stereo unspecified)	10 µM (active)	–
CSC1=N/C(=C\c2ccc(Br)o2)C(=O)S1	39.8 µM (active)	–
CCOC(=O)C1=C(C)NC2(O)c3ccccc3C(=O)C12O (stereo unspecified)	inactive	–
O=C(NCCN1CCN(Cc2ccccc2)CC1)C1c2ccccc2C(=O)N2CCc3ccccc3C12 (stereo unspecified)	inactive	–
CCc1ccccc1NC(=O)CSc1nc(-c2ccccc2)nn1C(=O)c1cccc([N+](=O)[O-])c1	0.447 µM (active)	–
CC[C@](N)(C(=O)O)C(C)C	–	1.15% [at 11.4 µM]
O=C1C(Cc2ccccc2)C(c2ccccc2)N1c1ccccc1 (stereo unspecified)	7.08 µM (active)	–
COCC(=O)N1CCC2(CC1)CCN(c1cccc(-c3ccccc3)c1)CC2	inactive	–
COc1ccc(-n2ccnc2SCC(=O)Nc2ccc(OC)cc2OC)cc1	4.47 µM (active)	–
Cc1c(/C=C2\SC(=O)N(CC(=O)Nc3ccc4c(c3)OCO4)C2=O)c2ccccc2n1C	inactive	–
